# Tested on: PPARg:RXRa DBDmut IVT, anti-RXR (DBD mutation: RXRa K156A/R161A, NR concentration 270 nM, RXRa partner concentration 90 nM)
# Test: PBM binding z-score (relative to random genomic background probes); higher = stronger binding; sequences stand for … in GC…GCGATTGACAGCGTAGAATGAAGG
# Outline: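 Custom Agilent 4×180K protein-binding microarrays carried double-stranded probes. Their 34-nt variable regions held direct-repeat seeds, single-nucleotide variants, half-site ablations and random human genomic background sequences. Arrays were incubated 1 h with ligand-free nuclear receptor dimers in PBS pH 7.4, 2% milk, 0.02% Triton X-100, 1 mM DTT, 0.2 mg/mL BSA and 0.4 mg/ml salmon testes DNA. Antibodies against each partner (one per run) detected binding, and scanned fluorescence was regression-normalized. Binding z-scores use random background probes as reference.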
row,Sequence,PBM binding z-score
1,ACTCGGAGTACAAAGGTCAGAGCTACGCCAGTGA,0.771
2,GCTCGCAGGACAAGGTCAGAGCTTTGTCCGTAGA,-0.189
3,ATCGAAAGGTCGAAGGTGAGTATCCCCACCCGAA,0.0448
4,GTACCAAGGTGAATAGGTCGTTGAGGAGTAGGCG,1.82
5,CCTACTGGGCCAAAAAGGTCATTGGTGCCGATAA,3.78
6,ACTATTAGTTGAGACGAGGGGAACCGATAGGTTG,0.452
7,TCAGACAGGTGAAGGTAACTTAGGTACGCAGTCG,2.71
8,GCCAGCAGGCCATTTGGGTCACTCAATGACGGGC,0.295
9,GCTATTAGTTGAAAGGGCAACTGAATGATTCTCG,0.54
10,TAGCCTAGGTCAAATCGGGCCAGTATACGCTATA,1.98
11,CAAACTAGGTCATCGGAAGGTCAAAGTCCGCATG,7.98
12,GGAACTAGGGCATTCGAGTTGATAGCATGGCGAT,7.47
13,TCTTGAAGATCAACAGGAGGTTAAGAAAGATCGA,1.18
14,ACAGACAGGTGAGTGAAGGTATCTCAGCTGGACG,0.178
15,CAAACTAGGTCAAGCTCAAAGTCGGTTTGTGCCA,8.39
16,AATACAGGGTCATCGTAGCCCAGAGTACGCACAG,3.35
17,CCTGCTAGGTCATGGTAAGCTAATCTACAGTATG,4.44
18,GCTAGCAGGCCATTTGGGTCACTCAGTGACGGGC,1.94
19,TCAGACAGGTGAAGATAACTCAGGTACGCAGTCG,2.79
20,CCAGACAGGTGAGAAGGTAACTTAGCCTCGATTA,0.936

row,Sequence,PBM binding z-score
1,TAGCCTAGGTCATGCGGTCCAGTATAGTGTCGGC,1.68
2,ACTAGTTGGTCAGCGGAGGTCACACACAATTCGG,1.63
3,TGAATGAGGTTAAAGATCACGGAACGTGGCGTCG,2.31
4,TATACAGGGTCAAAGGCCAGGGTACGAATGTCGA,2.06
5,CCTTACGGGACACGAGGTTATAGCACGACGAGCG,0.526
6,CTACCAAGGTGAACAAGGTCGTTGAATACTATTC,2.52
7,CCGACTGGGACAAGGTTACCATAACGCACAGCCA,2.14
8,CCTAGTTGGTCAAGTTCACACACGCTATAGGTAC,1.95
9,ATTAGCAGGCCAAGTTTGGGTCACTCAAACAAAG,0.708
10,GATACAGGGTCACGGCCAGAGTACGCGTATTGAT,4.17
11,GCTAGCAGGCCATTTGGGTCGCTCAATGACGGGC,0.479
12,TCTAGCAGGCCAGAGGCTCACTCAAGAGGTACGG,0.411
13,ATCGAAAGGTCGAAGCTGAGTATACCCACCCGAA,0.112
14,CATTCAGGGTCAGCTAGGCCAGAGTAGGGACGGC,1.6
15,TTTGCTAGGTCAGTTGGTCAGCTAACGAGCTGCC,3.23
16,ACAGACAGGTGCTGAAGGTAACTCAGGCTATCAT,-0.133
17,AGAAGGAGGTTAAGATCAGGGAAACAGAATACAT,1.24
18,AGAATGAGGTTAAGATCAGGCAAACAGAATACAT,2.85
19,CCTACTGGGCCAACGTCATTGATCAGTCAAAGCA,3.87
20,GCTAGCAGGCCGTTTGGGTCACTCAATGACGGGC,-0.553

# From the supplement of paper PMC6555819
